# Screening data from PubChem BioAssay.
# TDP1 cell CPT = growth inhibition of DT40 Tdp1-/-;hTDP1 cells with camptothecin (screen for TDP1 inhibitors). chicken DT40 Tdp1-/-;hTDP1 cells + 20 nM CPT, ATP luminescence, 48 h. 420,000 compounds, 12% hits. Potency, µM (doses to about 46.2 µM), inactives show at the highest dose activity change, negative = growth inhibition, hits mostly inhibitors; also: nearly all actives have a fitted effect of over 55% in size
#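 Chicken DT40 Tdp1-/- cells stably complemented with human TDP1 were seeded at 400 cells/well in medium containing 20 nM camptothecin, exposed to pin-transferred compounds, and grown at 37 °C for at least 48 hr. Viability was read as ATP luminescence.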
# RORg inh = inhibitors of mouse ROR gamma transcriptional activity. Drosophila S2 Gal4-RORgamma UAS-luciferase reporter, 20 h. Potency, µM (titrated, usually from 53.6 µM), for inactives: top-dose activity change, negative = inhibition, hits mostly inhibitors. 310,000 compounds, 5.4% hits. AID 2551; also: nearly all actives have a fitted effect of over 60% in size
# Target sequence (P51450 whole entry, looked up, the tested form may be a part): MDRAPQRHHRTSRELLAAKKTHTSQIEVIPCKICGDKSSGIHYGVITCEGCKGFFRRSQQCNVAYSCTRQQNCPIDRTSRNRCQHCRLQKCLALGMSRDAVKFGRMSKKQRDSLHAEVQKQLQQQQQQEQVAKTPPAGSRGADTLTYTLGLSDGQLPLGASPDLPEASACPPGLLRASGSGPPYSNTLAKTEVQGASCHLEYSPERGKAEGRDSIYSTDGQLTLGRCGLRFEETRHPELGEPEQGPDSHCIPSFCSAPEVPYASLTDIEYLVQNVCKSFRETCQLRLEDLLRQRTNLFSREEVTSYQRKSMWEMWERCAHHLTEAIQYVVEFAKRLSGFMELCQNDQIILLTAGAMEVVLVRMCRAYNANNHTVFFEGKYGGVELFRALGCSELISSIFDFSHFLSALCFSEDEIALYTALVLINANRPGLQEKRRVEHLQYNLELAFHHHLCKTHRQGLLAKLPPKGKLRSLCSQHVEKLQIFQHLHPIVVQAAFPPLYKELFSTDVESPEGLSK
#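 In this cell-based reporter format, copper sulfate (700 uM final) drives Gal4–ROR gamma fusion expression from a metallothionein promoter in Drosophila Schneider cells; compounds preincubated 1 hr, reporter read after 20 hr at ambient temperature.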
# Gal4-VP16 FLuc = counter-screen for ROR gamma inhibitors: Gal4-VP16 reporter; Drosophila S2 Gal4-VP16 UAS-luciferase, luminescence, 20 h; Potency, µM (highest dose often 53.6 µM), for the others: at the highest dose activity, negative = inhibition, actives largely listed as inhibitors; 310,000 compounds, 3.5% hits; AID 2546;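 also: Gal4-VP16 expression switched on by copper sulfate through the metallothionein promoter; nearly all actives have a fitted effect of over 50% in size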
# ELG1 DNA repair = ELG1-dependent DNA repair inhibition; 330,000 compounds, 2.3% hits; HEK293T ELG1-luciferase reporter, luminescence, 16 h; DNA damage induced by 5-fluorouridine; Potency, µM (doses to about 46.1 µM), for the others: at the highest dose activity change, negative = inhibition, most hits filed as inhibitors; also: nearly all actives have a fitted effect of over 55% in size
#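 Overnight (16 hr) co-exposure of 2,000 cells/well to 5-fluorouridine and compound at 37 °C preceded detection. Luciferase was quantified via ONE-Glo luminescence; loss of signal denotes inhibition.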
# ALOX12 inh = blocks human arachidonate 12S-lipoxygenase | P18054 | AID 1671190 | 580,000 compounds, 1.1% hits | purified 12hLO, xylenol orange hydroperoxide absorbance | Potency, µM (titrated, usually from 108 µM), inactives show at the top dose activity change, negative = inhibition, usual class: inhibitors
#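 Purified human 12hLO at 150 nM in 25 mM Hepes, 0.01% Triton X-100, pH 7.0, preincubated 15 min at room temperature with compound. Reaction started with 40 uM arachidonic acid, 30 min at room temperature. Hydroperoxide measured by Fe-xylenol orange, 573/405 nm absorbance ratio.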
# TDP1 cell noCPT = qHTS for Inhibitors of human tyrosyl-DNA phosphodiesterase 1 (TDP1): qHTS in cells in absence of CPT. 420,000 compounds, 15% hits. AID 686978, 2013. Potency, µM (doses to about 46.2 µM), without a hit: at the top dose activity change, negative = growth inhibition, most hits filed as inhibitors. DT40 Tdp1-/- hTDP1 cells, no CPT, ATP luminescence, 48 h; also: nearly all actives have a fitted effect of over 55% in size
#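 Camptothecin absent (DMSO only). Human TDP1-complemented DT40 knockout cells, 400 cells/well, 37 °C for minimum 48 hr; ATP measured via CellTiter-Glo, 30 min dark incubation, luminescence.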
# Active calls of the source: *; i = inactive; ? = inconclusive; . = no result shown; [ ] = dose if it differs, or a comment. Only some compounds are listed: those with a hit (about 15% of all), similar ones and a draw of the others. Calls follow the shape of the dose curve; as a rule, active = well fitted curve in the direction sought with a large enough effect; inconclusive = small, poorly fitted or top-dose-only effect, or another doubt; inactive = no such curve, though single readings can be large; an effect the other way counts as inactive or inconclusive. % is scaled to controls: 0 for no effect and ±100 for the full control effect; potency is read from the fitted curve at half-maximal effect.
SMILES,TDP1 cell CPT,RORg inh,Gal4-VP16 FLuc,ELG1 DNA repair,ALOX12 inh,TDP1 cell noCPT
Cc1ccc(CNC(=O)N2CCCCCCNC(=O)[C@@H]3CCCC[C@@H]32)cc1,.,.,.,.,-7.3%,.
C#CCN(C[C@@H]1[C@@H](OC(=O)NCc2ccc(OC)c(OC)c2)[C@@H](OC(=O)NCc2ccc(OC)c(OC)c2)Cn2c(=O)n(CCCCCC)c(=O)n21)S(=O)(=O)c1ccc(C)cc1,6.2%,.,.,.,-3.4%,-28.4%
COc1ccc(-c2ccc3c(c2)S(=O)(=O)c2cccc(C(=O)NC4CCCCC4)c2C3=O)cc1OC,14.6µM*,.,.,-2.9%,.,23.1µM*
CC(NC(=O)Nc1ccccc1C(F)(F)F)c1c(-n2cccc2)sc2c1CCCC2 (configuration not stated),?,.,.,.,-24.1%,10.3µM*
O=C(c1ccc(CS(=O)c2cccc(Cl)c2)o1)N1CCOCC1 (configuration not stated),-11.4%,8.0%,-1.4%,16.3%,-24.0%,17.4%
COc1ccccc1N1CCN(C(=O)COCC(=O)NCc2ccccc2)CC1,.,.,.,.,-4.9%,.
CC(C)(C)OC(=O)N[C@@H](C(=O)OC(C)(C)C)c1ccc2ccccc2c1,?,.,.,26.1%,6.5%,23.1µM*
COc1ccc(-c2nc(SCC(=O)NCc3ccco3)c(-c3ccccc3)[nH]2)cc1OC,?,44.1%,-21.6%,9.2µM*,?,?
CC(NC(=O)C(C)(C)C)C(=O)NCC1CC1 (configuration not stated),.,.,.,.,6.8%,.
O=C(NCc1cccs1)c1cc(Br)cn2ccnc12,.,.,.,.,-4.7%[176 µM],.
CCOc1ccccc1C(=O)N1CCN(Cc2ccc(=O)n(C)c2)CC1,.,.,.,.,35.9%,.
CNC(=O)N1CCC(C2CCN(Cc3cc(F)c(F)c(F)c3)C2)CC1 (configuration not stated),.,.,.,.,22.5%,.
COc1cc(CCC(=O)N(C)C2CCc3nn(CC4CC4)c(=O)n3CC2)on1 (configuration not stated),.,.,.,.,93.8%,.
Cc1ccc(NS(=O)(=O)c2ccc(C(=O)N3CCN(c4ncccn4)CC3)cc2)cc1,?,-44.8%,1.26µM*,5.8µM*,-24.9%,7.31µM*
CN(Cc1cccc2cnccc12)C(=O)CCc1nnc(CCc2ccccc2)o1,?,?,20µM*,12.7%,-2.6%,?
CC(=O)N1CCc2c(sc3c2c(=O)n(CCc2ccccc2)c(=O)n3Cc2ccccc2C)C1,14.6µM*,.,.,.,?,16.4µM*
CCSc1nc2c(c(=O)n(C)c(=O)n2C)n1CCCc1ccccc1,.,.,.,.,5.2%,.
COC(CNc1ncnc2sc(-c3ccccc3)cc12)OC,?,?,0.7%,-3.7%,0.6%,?
CC1=C(c2ccc(Cl)cc2)[N+](=O)C(C)(C)N1[O-],16.4µM*,-4.1%,11.6%,9.9%,-10.0%,?
NC(=O)c1cnn2c(-c3cccc(C(F)(F)F)c3)ccnc12,5.9%,-7.9%,0.3%,2.7%,345.7%,0.2%
CNc1c(NS(=O)(=O)c2ccc(C)cc2)c(=O)oc2ccccc12,.,.,.,.,-6.7%,.
Cn1nc(C(C)(C)C)cc1NC(=O)C1(C)CCN1C(=O)CC(c1ccccc1)c1ccccc1 (configuration not stated),18.4µM*,.,.,.,-1.9%,18.4µM*
O=C(Nc1ccc(Nc2ccccc2)cc1)c1ccc(Cl)cc1Cl,14.6µM*,.,.,.,115.5%,?
C=CCn1c(CCC)nc2ccccc21,1.0%,-2.0%,-6.9%,7.5%,-1.0%,-19.8%
Cc1ccc(CNC(=O)Cc2csc(-c3ccccn3)n2)cc1F,.,.,.,.,-19.6%,.
SMILES,TDP1 cell CPT,RORg inh,Gal4-VP16 FLuc,ELG1 DNA repair,ALOX12 inh,TDP1 cell noCPT
CCCS(=O)(=O)c1nc(S(=O)(=O)c2ccc(C)cc2)c(NCc2ccccc2)s1,-27.2%,.,.,.,-9.1%,?
CCOc1cc(CNCCSc2nnnn2C)cc(Br)c1OCc1ccccc1F,16.4µM*,12.7%,-14.9%,-17.5%,?,12.6µM*
COc1ccc(OC)c(NC(=O)CSc2ccc(-c3sc(C)nc3C)nn2)c1,14.6µM*,.,.,.,-23.2%,13µM*
COc1ccc(C(=O)N2CCN(c3nc4cc(C)ccc4cc3C#N)CC2)c(OC)c1,16.4µM*,-4.0%,-20.3%,?,0.0%,16.4µM*
O=C(c1ccccc1)N(CCCl)C(=O)N(CCCl)C(=O)c1ccccc1,?,.,.,.,10µM*,?
Cc1[nH][nH]c(=O)c1C(c1c(C)[nH][nH]c1=O)c1cn(C)c2ccccc12,-17.4%,?,-15.5%,0.5%,?,?
N#CCCn1cc(/C=N/O)c(-c2ccc(Cl)cc2)n1,-15.6%,28.3%,?,-4.4%,?,-5.9%
O=C1/C(=C/c2cccc(Br)c2)SC(=S)N1/N=C/c1cc([N+](=O)[O-])ccc1O,23.1µM*,-0.9%,-5.0%,-9.1%,-25.6%,?
O=C(N/N=C1\CCCc2c1[nH]c1ccc(Cl)cc21)c1ccncc1,11.6µM*,16.7%,-8.6%,?,-11.8%,10.3µM*
S=C(Nc1ccc(Oc2ccccc2)cc1)N1CCOCC1,8.9%,-22.1%,-2.0%,2.3%,10.4%,-14.1%
COc1ccc(NC(C)=O)cc1NC(=O)Cn1ccc2c(Cl)cccc21,.,.,.,.,0.9%,.
CCOc1cc(/C=C(/C#N)C(=O)Nc2ccc(O)cc2)cc(Br)c1O,0.651µM*,?,?,8.3%,0.6%,0.92µM*
